Assay outcomes deposited in PubChem by National Center for Advancing Translational Sciences (NCATS).
Compounds with a hit are over-represented: about 13% of the library has one in this group of screens.
FMDV antiviral = antivirals against foot and mouth disease virus; FMDV antiviral cell-based qHTS; Potency, µM (doses to about 57.9 µM), actives largely listed as inhibitors; hit rate 1.2% among 410,000; AID 1159524; calls by dose curve; tested in HEK293T cells; also: read-out not given here; nearly all actives have a fitted effect of over 45% in size
Shiga toxin inh = inhibitors of Shiga toxin in Vero cells | Vero cells, Shiga toxin protein synthesis inhibition reporter | inhibition, % at 38.7 µM | hit rate 9.2% among 290,000; in the data active = inhibition mostly above about 28%, no sharp cut-off; inactive = mostly below about 43%
HCV inh = inhibitors of hepatitis C virus infection; Huh7.5.1 HCVcc-Cre infection, luciferase reporter, 44 h; Potency, µM (highest dose often 41.8 µM), most hits filed as inhibitors; hit rate 3.4% among 340,000; AID 651820; active = well fitted inhibition curve with a large enough effect; inconclusive = small, poorly fitted or top-dose-only effect, or another doubt; inactive = no such curve, though single readings can be large or run the other way
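Antiviral activity was scored by luciferase reporter output from cells infected with HCVcc-Cre (~0.5 moi) in presence of compound, 44 h infection period, cells seeded 1,000/well 4 h prior.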
MARV entry inh = Marburg virus entry inhibition; Potency, µM (top dose mostly 37.8 µM), hits mostly inhibitors; AID 540276; Marburg virus pseudotyped entry inhibition, cell reporter; hit rate 1.8% among 300,000; calls by dose curve; tested in HEK293 cells
CHX counter = affects cycloheximide protein synthesis inhibition readout, counter-screen | cell reporter, cycloheximide protein synthesis inhibition counterscreen | max response, % | hit rate 12% among 300,000 | AID 2314; in the data active = max response mostly above about 13%, no sharp cut-off; inactive = mostly below about 14%; also: read at 38.3 µM for the half of the compounds with a filed dose
LASV entry inh = inhibitors of Lassa virus binding or cell entry; Potency, µM (doses to about 37.9 µM), usual class: inhibitors; hit rate 1.2% among 300,000; Lassa virus pseudotype entry inhibition, cell reporter; calls by dose curve; tested in HEK293 cells; also: nearly all actives have a fitted effect of over 50% in size
Each line names hits and unclear results; the compound was inactive in the other large screens.

COc1ccc(CN=Cc2c(O)[nH]c3ccccc23)cc1	Shiga toxin inh 25, MARV entry inh inconclusive, CHX counter 27
CC1(C(=O)Nc2ccc3c(c2)OCO3)CCN1C(=O)Cc1cccc2ccccc12 (stereo unspecified)	none (no result: Shiga toxin inh, HCV inh, MARV entry inh, CHX counter, LASV entry inh)
COc1ccccc1Oc1ccc(N/C=C/C(=O)C(C)(C)C)cc1	none
Cc1cccc(C)c1NS(=O)(=O)c1ccc(NC(=O)c2ccc(Cl)c([N+](=O)[O-])c2)cc1	HCV inh 7.08µM
Cc1ccc(S(=O)(=O)CCC(=O)OCC(=O)c2c(C)[nH]c3ccccc23)cc1	none
CNc1nc(NCc2ccccc2)c2ccccc2n1	HCV inh 11µM, MARV entry inh 4µM, LASV entry inh inconclusive
COc1ccccc1N(Cc1ccccc1)S(=O)(=O)c1cccc(C(=O)O)c1	none
FC(F)Sc1ccc(Nc2ncnc3nc[nH]c23)cc1	Shiga toxin inh 11, CHX counter 36
N=C1S/C(=C\c2ccc(O)cc2)C(=O)N1c1ccc(F)cc1	MARV entry inh inconclusive, LASV entry inh inconclusive
Cc1ccc(-c2nnc(-c3ccc4c(c3)OCO4)o2)cc1	Shiga toxin inh 101, CHX counter 46
Clc1nc2ccccc2cc1-c1nnn(-c2ccccc2)n1	Shiga toxin inh 59, CHX counter 46 (no result: MARV entry inh, LASV entry inh)
Cc1ccc(NC(=O)Nc2ccc3c(c2)OCO3)cc1F	Shiga toxin inh 90, CHX counter 73 (no result: MARV entry inh, LASV entry inh)
COc1cccc(C2=CC(c3cccc(OC)c3OC)n3nnnc3N2)c1 (stereo unspecified)	Shiga toxin inh 41, HCV inh inconclusive, MARV entry inh inconclusive, CHX counter 30, LASV entry inh inconclusive
Cc1ncc(C(=O)Nc2ccccc2)[nH]1	MARV entry inh inconclusive, LASV entry inh inconclusive (no result: Shiga toxin inh, CHX counter)
O=C(CSc1nc2ccccc2c(=O)n1-c1ccccc1)N1CCN(CCO)CC1	none
COc1ccccc1CCNC(=O)C1CCN(c2nc3ccccc3nc2C(F)(F)F)CC1	none (no result: Shiga toxin inh, HCV inh, MARV entry inh, CHX counter)
Nc1ccccc1SCC(=O)Nc1nc(-c2ccccc2)cs1	MARV entry inh inconclusive, CHX counter 20.1, LASV entry inh inconclusive
COc1ccc(C(=O)N2CCC3(CCCN(C(=O)Nc4cccc(C#N)c4)C3)CC2)cc1	none (no result: Shiga toxin inh, HCV inh, MARV entry inh, CHX counter, LASV entry inh)
COc1cc(C(=O)NCC(=O)N/N=C/c2ccco2)cc(OC)c1OC	MARV entry inh inconclusive, LASV entry inh inconclusive
O=C(O)c1ccc(Cl)c(S(=O)(=O)N(Cc2ccccc2)c2ccc(Cl)cc2)c1	MARV entry inh inconclusive
O=C(/C=C/c1ccco1)NC(=S)Nc1ccc(Cl)cn1	Shiga toxin inh 88
CC(C)c1onc(C(=O)NCc2cccs2)c1[N+](=O)[O-]	none (no result: MARV entry inh, LASV entry inh)
Cc1cc(C)c(C#N)c(Sc2ccccc2N)n1	Shiga toxin inh 71.7, HCV inh inconclusive, CHX counter 31.9
COc1ccc(COCC(O)CN2CC(C)OC(C)C2)cc1OC (stereo unspecified)	none
O=C(c1ccco1)N1CCN=C1SCc1c(F)cccc1Cl	HCV inh inconclusive
CCOC(=O)c1c(C)[nH]c(C(=O)Nc2ccc3c(c2)OCO3)c1C	Shiga toxin inh 53, CHX counter 41 (no result: FMDV antiviral, HCV inh, MARV entry inh, LASV entry inh)
O=C(NCc1ccc(Cl)cc1)c1ncn[nH]1	none
Cc1cc(C)n(C(=O)CCC(=O)Nc2ccc(C)c(C)c2)n1	none
COc1ccc(C2(O)CCN(Cc3nnnn3Cc3ccc(F)cc3)CC2)cc1	none (no result: FMDV antiviral)
Cc1ccc(-n2nnc(-c3cnc4ccccc4c3)n2)cc1	CHX counter 57 (no result: MARV entry inh, LASV entry inh)
CCOC(=O)C1=C(C)NC(=O)NC1c1ccc(-c2ccc(F)cc2)o1 (stereo unspecified)	HCV inh inconclusive (no result: LASV entry inh)
CC1=NN(c2ccccc2)C(=O)/C1=C\c1c(C)[nH]n(-c2ccccc2)c1=O	none
Cc1cc(C)n2ncc(/C(N)=N/OC(=O)c3ccccc3F)c2n1	Shiga toxin inh 50, CHX counter 25
O=C(CCc1nnc(-c2ccccc2)o1)NC1CCCCC1	Shiga toxin inh 64, CHX counter 44 (no result: MARV entry inh, LASV entry inh)
O=c1[nH]cnc2cc(-c3ccc(Br)cc3)sc12	Shiga toxin inh 66, HCV inh inconclusive, MARV entry inh inconclusive (no result: LASV entry inh)
Cc1cc(Cn2nc(-c3ccccc3)cc2C(=O)NCc2cccc(Br)c2)on1	HCV inh 5.6µM (no result: Shiga toxin inh, MARV entry inh, CHX counter, LASV entry inh)
O=C(c1ccccc1)c1ccc(N2CCN(C(=O)c3cccc(F)c3F)CC2)c(F)c1	HCV inh 13µM (no result: MARV entry inh, LASV entry inh)
O=S(=O)(c1ccc2c(c1)OCCO2)N1CCN(S(=O)(=O)c2c(F)cccc2F)CC1	none (no result: FMDV antiviral, HCV inh, MARV entry inh, LASV entry inh)
CCCCN1c2ccccc2N(CCCO)c2cc(C)nnc21	MARV entry inh inconclusive, CHX counter 14
COc1ccc(NC(=S)NC(=O)c2cncc(Br)c2)cc1	none (no result: Shiga toxin inh, CHX counter)
COC(=O)c1[nH]c2cc(OC)ccc2c1NC(=O)CCN1CCN(c2ccccc2)CC1	none
NC(=O)c1cccc(-c2ccnc3c2CC(C(=O)Nc2cccc(C(F)(F)F)c2)O3)c1 (stereo unspecified)	FMDV antiviral 28.2µM (no result: Shiga toxin inh, HCV inh, MARV entry inh, CHX counter, LASV entry inh)
Cn1c(COc2ccccc2)nnc1SCCN1CCOCC1	none
CC(C)CCn1c(=O)c2sccc2n2c(CCCC(=O)N3CCC(N4CCCCC4)CC3)nnc12	HCV inh 12.6µM (no result: MARV entry inh, LASV entry inh)
C=CCn1c(O)c(CN2CCCCC2)c(C)c(C#N)c1=O	none
O=C(CCc1nnc2ccc(NCc3ccco3)nn12)Nc1ccc(F)cc1	MARV entry inh inconclusive
COc1cccc(C(=O)c2c[nH]c(C(=O)NCc3ccco3)c2)c1	CHX counter 23, LASV entry inh inconclusive
COc1ccc(C(=O)C2CCCN(C(=O)c3cccc(Cl)c3F)C2)cc1OC (stereo unspecified)	none (no result: MARV entry inh, LASV entry inh)
COc1ccc(/C=C2\COc3ccccc3C2=O)cc1OC	Shiga toxin inh 65.3, MARV entry inh inconclusive, CHX counter 45.3, LASV entry inh inconclusive
COc1cc(C(=O)Nc2ccccc2N2CCOCC2)ccc1OCC(=O)N1CCOCC1	none (no result: Shiga toxin inh, CHX counter)
CCCCNC(=O)c1ccc2c(=O)n(-c3ccccc3)c(=O)[nH]c2c1	none (no result: Shiga toxin inh, HCV inh, CHX counter)
CC(C)CC(=O)Nc1cccc(-c2nc3ccccc3o2)c1	Shiga toxin inh 62, HCV inh inconclusive, MARV entry inh inconclusive, CHX counter 22
COc1ccc(-c2cc(-c3ccc(OC)c(OC)c3)n[nH]2)c(O)c1	Shiga toxin inh 96.8, HCV inh inconclusive, CHX counter 70.5
